Measured values from the supplement of paper PMC6897291.

System: RIVA
Test: growth inhibition by drug plus 177Lu-lilotomab satetraxetan (1 - RLU/untreated control) (fraction); higher = stronger inhibition
Settings: 177Lu-lilotomab satetraxetan 0.5 ug/ml
Description: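 RIVA (RI-1) ABC-DLBCL cells were pretreated or not for 18 h with 0.5 ug/ml 177Lu-lilotomab satetraxetan (600 MBq/mg), washed and seeded (3000 cells/well) on 384-well plates pre-printed with the Selleck Cambridge Cancer Compound library. Viability was read by RealTime-Glo luminescence on days 3-6 after seeding. Effect = 1 - RLU/mean RLU of the 48 untreated no-drug control wells per plate; Bliss score = (M-E)/(1-Fa).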

| SMILES | growth inhibition by drug plus 177Lu-lilotomab satetraxetan (10 nM, time (day): 3) | growth inhibition by drug plus 177Lu-lilotomab satetraxetan (10 nM, time (day): 4) | growth inhibition by drug plus 177Lu-lilotomab satetraxetan (10 nM, time (day): 5) | growth inhibition by drug plus 177Lu-lilotomab satetraxetan (10 nM, time (day): 6) | growth inhibition by drug plus 177Lu-lilotomab satetraxetan (100 nM, time (day): 3) | growth inhibition by drug plus 177Lu-lilotomab satetraxetan (100 nM, time (day): 4) | growth inhibition by drug plus 177Lu-lilotomab satetraxetan (100 nM, time (day): 5) | growth inhibition by drug plus 177Lu-lilotomab satetraxetan (100 nM, time (day): 6) |
| --- | --- | --- | --- | --- | --- | --- | --- | --- |
| O=NN(CCCl)C(=O)NC1CCCCC1 [Lomustine (CeeNU)] | 0.573 | 0.596 | 0.607 | 0.603 | 0.383 | 0.486 | 0.488 | 0.501 |
| CN(N=O)C(=O)N[C@@H](C=O)[C@@H](O)[C@H](O)[C@H](O)CO [Streptozotocin (Zanosar)] | 0.377 | 0.504 | 0.521 | 0.516 | 0.38 | 0.458 | 0.481 | 0.445 |
| C#CCN(C)CC1=Cc2ccccc2Oc2ccccc21 | 0.602 | 0.618 | 0.628 | 0.62 | 0.573 | 0.617 | 0.634 | 0.63 |
| COc1ccc(COc2cc3oc(=O)c4cc(C(C)O)ccc4c3cc2OC)cc1 (stereo not given) [Palomid 529] | 0.337 | 0.478 | 0.494 | 0.503 | 0.321 | 0.445 | 0.454 | 0.453 |
| CNC(=O)c1cc(Oc2ccc(NC(=O)Nc3cc(C(C)(C)C)nn3-c3ccc4ncccc4c3)c(F)c2)ccn1 [DCC-2036 (Rebastinib)] | 0.44 | 0.57 | 0.586 | 0.613 | 0.486 | 0.607 | 0.626 | 0.633 |
